Results reported in PubChem BioAssay (EPA / NIEHS).
Results filed as inconclusive are left out. The source made the active and inactive calls. Rule for the calls: active = hit-call score of the fitted dose curve at least 0.9, where 1 is the maximum; inconclusive = response in the unintended direction; inactive = score below 0.9.

Target: Norway rat Vesicular Monoamine Transporter (VMAT2), neurotransmitter transporter, Slc18a2 (gene 25549) (UniProt Q01827)
Experiment: NVS_TR_rVMAT2: NovaScreen (NVS) Transporter Assay for Norway rat Vesicular Monoamine Transporter (VMAT2), neurotransmitter transporter (AID 2283376);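 note: actives lower the bound radioligand signal below the DMSO level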
Description: NVS_TR_rVMAT2 is a biochemical, single-readout assay that uses extracted gene-proteins from Rat forebrain in a tissue-based cell-free assay. Measurements were taken 1 hour after chemical dosing in a 96-well plate.NVS_TR_rVMAT2 is one of one assay component(s) measured or calculated from the NVS_TR_rVMAT2 assay. It is designed to make measurements of radioligand binding, a form of binding reporter, as detected with scintillation counting signals by Filter-based radiodetection technology.Data from the assay component NVS_TR_rVMAT2 was analyzed into 1 assay endpoint. This assay endpoint, NVS_TR_rVMAT2, was analyzed in the positive analysis fitting direction relative to DMSO as the negative control and baseline of activity. Using a type of binding reporter, loss-of-signal activity can be used to understand changes in the binding as they relate to the gene Slc18a2. Furthermore, this assay endpoint can be referred to as a primary readout, because the performed assay has only produced 1 assay endpoint. To generalize the intended target to other relatable targets, this assay endpoint is annotated to the transporter intended target family, where the subfamily is vesicular transporter.
Binding assays used specific radioligands (tritiated, iodinated) with non-radioactive competitive displacement ligands in agonist or antagonist protocols (as indicated) and various reference compounds and inhibitors to titrate specific binding to receptors and transporters. Most enzyme assays (CYPs, kinases, phosphatases, proteases, HDACs) used recombinant protein and specific substrates (fluorescence mostly, some colorimetric and radioactive) and inhibitors, followed by a biochemical separation of substrate and product. All assays for the biochemical HTS were initially run in duplicate at a single concentration (10 uM for CYP450 assays and 25 uM for all others). […] Each assay was run with positive and negative controls, and concurrent controls on every plate. The follow-up (secondary) screen tested active chemical-pairs in concentration series, as well as a few additional assays not tested in the primary screen, some selected negative inactives, and several cases re-run in the concentration series for confirmatory purposes.

Sequence of Norway rat Vesicular Monoamine Transporter (VMAT2), neurotransmitter transporter, Slc18a2 (gene 25549) (Q01827 whole entry, looked up): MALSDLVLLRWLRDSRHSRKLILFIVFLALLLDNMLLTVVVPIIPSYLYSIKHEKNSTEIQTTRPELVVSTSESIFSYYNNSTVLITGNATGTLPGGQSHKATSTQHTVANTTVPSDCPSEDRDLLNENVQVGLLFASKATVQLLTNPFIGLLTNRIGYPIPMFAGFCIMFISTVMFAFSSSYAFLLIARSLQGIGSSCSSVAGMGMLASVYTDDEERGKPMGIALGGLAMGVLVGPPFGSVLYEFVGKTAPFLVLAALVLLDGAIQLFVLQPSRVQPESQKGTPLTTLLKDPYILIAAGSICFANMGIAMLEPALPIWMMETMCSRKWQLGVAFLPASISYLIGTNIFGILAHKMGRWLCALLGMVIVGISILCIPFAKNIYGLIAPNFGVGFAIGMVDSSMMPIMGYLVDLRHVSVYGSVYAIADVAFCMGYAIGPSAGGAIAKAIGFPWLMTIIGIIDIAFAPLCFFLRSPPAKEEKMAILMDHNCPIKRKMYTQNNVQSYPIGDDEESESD

| Structure (SMILES) | AC50 | outcome |
| --- | --- | --- |
| CC(C)(c1ccc(O)cc1)c1ccc(O)cc1 | 12.5 µM (active) [middle of 4 runs] |  |
| COc1ccc(OC)c(N=Nc2c(O)ccc3ccccc23)c1 | 0.107 µM (active) |  |
| CCOC(=O)CC(=O)OCC |  | inactive |
| C1CNCCN1 |  | inactive |
| Nc1ccc2c(c1)C(=O)c1ccccc1C2=O |  | inactive |
| Clc1nc(Cl)c(Cl)c(Cl)c1Cl |  | inactive |
| COC(=O)OC |  | inactive |
| CS(=O)(=O)c1ccc(C2=C(c3ccccc3)C(=O)OC2)cc1 | 12.5 µM (active) |  |
| O=C1c2ccccc2C(=O)c2c(Cl)cccc21 |  | inactive |
| NC(=NCCCCCCN=C(N)/N=C(\N)Nc1ccc(Cl)cc1)/N=C(\N)Nc1ccc(Cl)cc1 |  | inactive |
| COc1cccc(O)c1 |  | inactive |
| O=C(c1ccc(OCCN2CCCCC2)cc1)c1c(-c2ccc(O)cc2)sc2cc(O)ccc12 | 0.563 µM (active) |  |
| CCCCCCCCCCCCCCCCCC(=O)OCC(CC)CCCC (stereo not given) |  | inactive |
| [Cl][Dy]([Cl])[Cl] |  | inactive |
| O=C=NC1CCC(CC2CCC(N=C=O)CC2)CC1 (stereo not given) | 9.03 µM (active) |  |
| OCCC(F)(F)C(F)(F)C(F)(F)C(F)(F)C(F)(F)C(F)(F)F |  | inactive |
| Cc1ccc(O)c(C(C)(C)C)c1 |  | inactive |
| O=C1CCC(=O)N1 |  | inactive |
| CCOC(=O)C=Cc1ccccc1 |  | inactive |
| CS(=O)(=O)c1ccc([C@@H](CC2CCCC2)C(=O)Nc2cnccn2)cc1Cl | 7.12 µM (active) |  |

| Structure (SMILES) | AC50 | outcome |
| --- | --- | --- |
| CO[C@H]1/C=C/O[C@@]2(C)Oc3c(C)c(O)c4c(O)c(c(/C=N/N5CCN(C)CC5)c(O)c4c3C2=O)NC(=O)/C(C)=C\C=C\[C@H](C)[C@H](O)[C@@H](C)[C@@H](O)[C@@H](C)[C@H](OC(C)=O)[C@@H]1C |  | inactive |
| Cc1ccccc1Cl |  | inactive |
| C=CCOC(Cn1ccnc1)c1ccc(Cl)cc1Cl (stereo not given) | 12 µM (active) |  |
| COC(=O)c1ccc(C(=O)OC)cc1 |  | inactive |
| CN(C)c1ccc(C(=C2C=CC(=[N+](C)C)C=C2)c2ccc(N(C)C)cc2)cc1 | 1.89 µM (active) |  |
| CCOCN(C(=O)CS(=O)(=O)O)c1c(C)cccc1CC |  | inactive |
| O=C(OC[C@H]1O[C@@H](OC(=O)c2cc(O)c(O)c(OC(=O)c3cc(O)c(O)c(O)c3)c2)[C@H](OC(=O)c2cc(O)c(O)c(OC(=O)c3cc(O)c(O)c(O)c3)c2)[C@@H](OC(=O)c2cc(O)c(O)c(OC(=O)c3cc(O)c(O)c(O)c3)c2)[C@@H]1OC(=O)c1cc(O)c(O)c(OC(=O)c2cc(O)c(O)c(O)c2)c1)c1cc(O)c(O)c(OC(=O)c2cc(O)c(O)c(O)c2)c1 |  | inactive |
| CCCC(O)C(O)CO (stereo not given) |  | inactive |
| Oc1ccc(C(c2ccc(O)cc2)C(Cl)(Cl)Cl)cc1 | 7.63 µM (active) |  |
| CCOC(=O)C1=NN(c2ccc(Cl)cc2Cl)C(C)(C(=O)OCC)C1 (stereo not given) | 15.5 µM (active) |  |
| CCCOc1sc(C(=O)N2CCC(c3cc(CN)ccc3F)CC2)c(C)c1Br | 2.89 µM (active) |  |
| CCC(C)N(C)C(=O)c1cc2ccccc2c(-c2ccccc2Cl)n1 (stereo not given) | 9.67 µM (active) |  |
| CCCCCCCCCCCCCCCC(=O)OC/C=C(C)/C=C/C=C(C)/C=C/C1=C(C)CCCC1(C)C |  | inactive |
| O=Cc1ccccc1C=O |  | inactive |
| CC(C)CCCCCCOC(=O)c1ccc(C(=O)OCCCCCCC(C)C)c(C(=O)OCCCCCCC(C)C)c1 |  | inactive |
| CCN(CCC#N)c1ccc(N=Nc2ccc([N+](=O)[O-])cc2)cc1 |  | inactive |
| NNC(=O)c1ccncc1 |  | inactive |
| CCCCCCCCCCCCCCCC[N+](C)(C)CC |  | inactive |
| Nc1ccc(Nc2ccccc2)cc1 | 8.65 µM (active) |  |
| c1ccc2c(c1)ccc1ccccc12 |  | inactive |
